# Assay results taken from PubChem BioAssay (EPA / NIEHS).
# Where “and” joins values, the source holds several entries; their conditions need not be identical. Identical values can stand only once. Records with an inconclusive call do not appear. A structure can be active in one record and inactive in another. Calls of active or inactive are those of the source. Rule for the calls, unless noted: active = hit-call score of the fitted dose curve at least 0.9, where 1 is the maximum; inconclusive = response in the unintended direction; inactive = score below 0.9.
# Key:
# [1] = ATG_XTT_Cytotoxicity: Cytotoxicity Assessment in the Attagene TRANS-FACTORIAL HepG2 Assay (AID 2283584);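 for AC50: cells exposed to compound for 24 h before reading; active means loss of viability signal versus DMSO baseline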
# Summary of the method: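 XTT readout of cell number in transfected HepG2 cells, 24 h post-dosing; DMSO serves as negative control and baseline, with activity taken as loss of viability signal.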
# [2] = read-out: UDP glucuronosyltransferase (UGT1A1), UGT1A1 (gene 54658); test: LTEA_HepaRG_UGT1A1: Life Technologies and Expression Analysis (LTEA) Assay for UDP glucuronosyltransferase (UGT1A1) using HepaRG (AID 2283538; active = hit-call score of the fitted dose curve at least 0.9, where 1 is the maximum; inactive = score below 0.9); settings: mRNA level, 48 h; actives raise or lower the signal
# Summary of the method: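 HepaRG cells, 0.5% DMSO vehicle, 48 h exposure in serum-free induction medium to 8-point half-log series topping at 100 uM, in duplicate. UGT1A1 mRNA by Fluidigm qRT-PCR, normalized to ACTB/GAPDH/POLR2A; bidirectional fit versus DMSO.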
# [3] = read-out: UDP glucuronosyltransferase (UGT1A6), UGT1A6 (gene 54578); test: LTEA_HepaRG_UGT1A6: Life Technologies and Expression Analysis (LTEA) Assay for UDP glucuronosyltransferase (UGT1A6) using HepaRG (AID 2283539; active = hit-call score of the fitted dose curve at least 0.9, where 1 is the maximum; inactive = score below 0.9); settings: mRNA level, 48 h; actives raise or lower the signal
# Summary of the method: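 qRT-PCR readout of UGT1A6 mRNA (normalized to ACTB/GAPDH/POLR2A) in differentiated HepaRG cells after 48 h chemical exposure; 8 concentrations, top 100 uM, half-log steps, 0.5% DMSO. Bidirectional curve fit relative to DMSO baseline.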
# [4] = read-out: X-box binding protein 1 (XBP1), XBP1 (gene 7494); test: LTEA_HepaRG_XBP1: Life Technologies and Expression Analysis (LTEA) Assay for X-box binding protein 1 (XBP1) using HepaRG (AID 2283540; active = hit-call score of the fitted dose curve at least 0.9, where 1 is the maximum; inactive = score below 0.9); settings: mRNA level, 48 h; actives raise or lower the signal
# Summary of the method: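 HepaRG, 48 h exposure, 8-pt half-log CRC top 100 uM, 0.5% DMSO vehicle, duplicates. Readout: TaqMan qRT-PCR of XBP1 mRNA, housekeeping-normalised (ACTB/GAPDH/POLR2A); bidirectional fit vs DMSO baseline.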
# [5] = LTEA_HepaRG_LDH_cytotoxicity: Cytotoxicity Assessment in the Life Technologies and Expression Analysis (LTEA) Assay (AID 2283563);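 for AC50: LDH activity released into spent culture medium as a marker of cell death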
# Summary of the method: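 HepaRG (human liver line), 48 h exposure, 8-pt half-log series from 100 uM, 0.5% DMSO vehicle, duplicates. Read-out: LDH in spent medium. Positive-direction fit vs DMSO baseline.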
# [6] = read-out: Cellular tumor antigen p53 (Homo sapiens) (UniProt P04637); test: LTEA_HepaRG_TP53: Life Technologies and Expression Analysis (LTEA) Assay for Tumor Protein P53 (TP53) using HepaRG (AID 2283537; active = hit-call score of the fitted dose curve at least 0.9, where 1 is the maximum; inactive = score below 0.9); settings: mRNA level, 48 h; actives raise or lower the signal
# Procedure: LTEA_HepaRG is a cell based, multiplexed-readout assay that uses HepaRG, a human liver cell line, with measurements taken at 48 hours after chemical dosing on a 96-well plate.LTEA_HepaRG_TP53 is one of 102 assay component(s) measured in the LTEA HepaRG cell culture assay. It is a marker of Oxidative Stress.Data from the assay component LTEA_HepaRG_TP53 was analyzed into 1 endpoint. This assay endpoint, LTEA_HepaRG_TP53, was analyzed with bidirectional fitting relative to DMSO as the negative control and baseline of activity. Using a type of inducible reporter, measures of mRNA induction for gain or loss-of-signal activity can be used to understand regulation of transcription factor activity. To generalize the intended target to other relatable targets, this assay endpoint is annotated to the dna binding intended target family, where the subfamily is tumor suppressor.
# A total of 1060 chemcials from the ToxCast library were tested in eight-point concentration-response experiments. Cell culture and cytotoxicity assays were conducted at Thermo Fisher Scientific's Custom Services facility (Madison, WI). A single lot of human HepaRG cells (Thermo Fisher Scientific, Frederick, MD) was used for the cell culture experiments. 96-well format collagen type I coated plates of human HepaRG cells were prepared using established methods. Briefly, cryopreserved HepaRG cells were thawed, plated at a density of approximately 100,000 cells/well in HepaRG Thaw, Plate, and General Purpose media (HPRG770, Thermo Fisher Scientific), and incubated for 48 hours. 0.5% DMSO was selected as vehicle control to balance the requisite need of DMSO in HepaRG cultures to maintain differentiation (for example, baseline metabolism, proportions of hepatocytes vs. cholangiocytes), while enabling further hepatic receptor pathway activation (for example, PXR and CAR) in response to chemical exposure. 48 hours after plating, the culture medium was replaced with HepaRG Serum-Free Incudtion Media. Cells were exposed to each test chemical in duplicate and maintained in CO2 incubators for another 48 hours. Chemical plates were thawed to room temperature and 200x concentrations of treatment groups were prepared. 8-point conentration-reponse curves were made with the highest exposure at 100 uM, followed by half-log dilutions, all in 0.5% DMSO. Each test plate contained variouse controls, induction positive controls (1mM phenobarbital), cytotoxicity positive controls ([…] aflatoxin B1), vehicle controls (0.5% DMSO), and total lysis controls (0.5% DMSO). […] Fluidigm's 96.96 Dynamic ArrayTM (Fluidigm, Amsterdam, the Netherlands) technology was used for gene expression analyses by quantitative reverse transcription polymerase chain reaction (qRT-PCR, performed by Quintiles/Expression Analysis, Durham, NC)89. […]
# [7] = TOX21_p53_BLA_p2_viability: Viability Assessment in the Tox21 HCT-116 p53 Agonism Beta-lactamase Assay, Phase 2 (AID 2283591);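 note: compound exposure lasted 16 h at 37 °C; actives lower the ATP signal meaning cytotoxicity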
# Summary of the method: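 HCT-116 p53-bla cells (4000/well) rested 5 h at 37C, then received compounds in DMSO (217-fold dilution) for 16 h at 37C, 5% CO2. After the CCF4 read, CellTiter-Glo was added; ATP luminescence was read after 30 min at room temperature.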
# [8] = biological target: Cellular tumor antigen p53 (Homo sapiens) (UniProt P04637); test: TOX21_p53_BLA_p2_ratio: Tox21 HCT-116 p53 Agonism Beta-lactamase Assay, Ratio, Phase 2 (AID 2283592)
# Summary of the method: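 In this cell-based reporter format, HCT116 cells were dosed with chemicals delivered from DMSO by 217-fold dilution and incubated 16 h at 37C. Emission at 460 and 530 nm after 2 h CCF4-AM loading provided the ratio, fitted upward versus DMSO.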
# [9] = TOX21_p53_BLA_p3_viability: Viability Assessment in the Tox21 HCT-116 p53 Agonism Beta-lactamase Assay, Phase 3 (AID 2283593);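 note: cells exposed to compound for 16 h before reading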
# Summary of the method: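 HCT-116 cells (4000/well) rested 5 h at 37C, then got DMSO compounds by pin tool (217-fold dilution) for 16 h at 37C, 5% CO2. After the bla read, CellTiter-Glo was added and luminescence read at 30 min, room temperature.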
# [10] = biological target: Cellular tumor antigen p53 (Homo sapiens) (UniProt P04637); test: TOX21_p53_BLA_p3_ratio: Tox21 HCT-116 p53 Agonism Beta-lactamase Assay, Ratio, Phase 3 (AID 2283596)
# Summary of the method: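 HCT116 p53-bla cells (4000/well) given compound in DMSO (217-fold dilution) after 5 h, incubated 16 h at 37C. CCF4-AM substrate 2 h at room temperature; 460/530 nm emission ratio, gain fitted against DMSO.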
# Chain of Cellular tumor antigen p53 (Homo sapiens) (P04637 whole entry, looked up): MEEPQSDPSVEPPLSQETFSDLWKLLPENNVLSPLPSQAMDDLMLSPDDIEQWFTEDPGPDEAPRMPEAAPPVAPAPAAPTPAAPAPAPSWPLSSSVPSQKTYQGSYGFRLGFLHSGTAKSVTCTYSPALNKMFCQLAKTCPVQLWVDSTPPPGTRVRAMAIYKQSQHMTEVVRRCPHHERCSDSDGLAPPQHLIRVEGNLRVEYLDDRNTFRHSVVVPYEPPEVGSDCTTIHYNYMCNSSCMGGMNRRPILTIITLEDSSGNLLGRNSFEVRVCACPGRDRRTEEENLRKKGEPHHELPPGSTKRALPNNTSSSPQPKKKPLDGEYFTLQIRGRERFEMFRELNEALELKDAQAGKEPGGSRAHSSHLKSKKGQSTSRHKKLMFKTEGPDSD
structure (smiles),measurement,setting,value
C=Cc1ccc(O)c(OC)c1,outcome,[1],inactive
CCCCCCCCCCCCCCC,AC50,[2],19.8 µM (active)
same,outcome,[3],inactive
same,outcome,[4],inactive
same,outcome,[5],inactive
same,outcome,[1],inactive
CC(=O)Nc1ccc(O)cc1,outcome,[2],inactive
same,outcome,[3],inactive
same,outcome,[4],inactive
same,outcome,[5],inactive
same,outcome,[1],inactive
O=C1NS(=O)(=O)c2ccccc21,outcome,[2],inactive
same,outcome,[3],inactive
same,outcome,[4],inactive
same,outcome,[5],inactive
same,outcome,[1],inactive
CC1CCC(CO)CC1 (stereo not drawn),outcome,[1],inactive
CC[N+](CC)(CC)Cc1ccccc1,outcome,[1],inactive
CCCCCCCCCCCC,AC50,[1],89.9 µM (active)
O=C(CCCN1CCC(O)(c2ccc(Cl)cc2)CC1)c1ccc(F)cc1,AC50,[6],79.1 µM (active)
same,AC50,[2],79.3 µM (active)
same,AC50,[3],76.1 µM (active)
same,outcome,[4],inactive
same,AC50,[5],73.6 µM (active)
same,outcome,[1],inactive
same,outcome,[7],inactive
same,outcome,[8],inactive
same,outcome,[9],inactive
same,outcome,[10],inactive
CC1CCC(C(=O)O)CC1 (stereo not drawn),outcome,[1],inactive
CCO[Si](CCC1CCC2OC2C1)(OCC)OCC (stereo not drawn),outcome,[1],inactive
CCCCC(CC)C(=O)O (stereo not drawn),outcome,[2],inactive
same,outcome,[3],inactive
same,outcome,[4],inactive
same,outcome,[5],inactive
same,outcome,[1],inactive
CCC(C)c1ccccc1O (stereo not drawn),outcome,[2],inactive
same,outcome,[3],inactive
same,outcome,[4],inactive
same,outcome,[5],inactive
same,outcome,[1],inactive
CCCCc1oc2ccccc2c1C(=O)c1cc(I)c(OCCN(CC)CC)c(I)c1,AC50,[6],66.8 µM (active)
same,AC50,[2],60.7 µM (active)
same,AC50,[3],55.5 µM (active)
same,outcome,[4],inactive
same,AC50,[5],57 µM (active)
same,outcome,[1],inactive
same,AC50,[7],59.9 µM (active)
same,outcome,[7],inactive
same,outcome,[8],inactive
same,AC50,[9],32.3 µM (active) and 51.8 µM (active)
same,outcome,[9],inactive
same,outcome,[10],inactive
C=CC(=O)OCCN(CC)CC,outcome,[1],inactive
OCC(CO)(CBr)CBr,outcome,[2],inactive
same,outcome,[3],inactive
same,outcome,[4],inactive
same,outcome,[5],inactive
c1cc[nH]c1,outcome,[1],inactive
CCCCCCCCCCCC(=O)O,outcome,[1],inactive
CCCCC=O,outcome,[2],inactive
same,outcome,[3],inactive
same,outcome,[4],inactive
same,outcome,[5],inactive
same,outcome,[1],inactive
Clc1ccc2c(Cl)ccnc2c1,outcome,[1],inactive
C/C=C/C(=O)C1=C(C)CCCC1(C)C,outcome,[1],inactive
CCOC=O,outcome,[1],inactive
Cn1sccc1=O,outcome,[1],inactive
N=C(N)c1ccc(OCCCCCOc2ccc(C(=N)N)cc2)cc1,AC50,[2],4.48 µM (active)
same,AC50,[3],37.8 µM (active)
same,AC50,[4],28.5 µM (active)
same,AC50,[5],12 µM (active)
same,outcome,[1],inactive
O=C(c1ccccc1)c1ccccc1,outcome,[6],inactive
same,AC50,[2],4.85 µM (active)
same,outcome,[3],inactive
same,outcome,[4],inactive
same,outcome,[5],inactive
same,outcome,[1],inactive
same,outcome,[7],inactive
same,outcome,[8],inactive
same,outcome,[9],inactive
same,outcome,[10],inactive
CCCCCCCCCCCCOS(=O)(=O)O,AC50,[2],91.7 µM (active)
same,AC50,[3],81 µM (active)
same,outcome,[4],inactive
same,outcome,[5],inactive
CN(C)CCOC(c1ccccc1)c1ccccc1,outcome,[2],inactive
same,outcome,[3],inactive
same,outcome,[4],inactive
same,outcome,[5],inactive
same,outcome,[1],inactive
same,outcome,[9],inactive
CN(Cc1cnc2nc(N)nc(N)c2n1)c1ccc(C(=O)N[C@@H](CCC(=O)O)C(=O)O)cc1,outcome,[2],inactive
same,outcome,[3],inactive
same,AC50,[4],0.0944 µM (active)
same,outcome,[5],inactive
same,outcome,[1],inactive
CCCCCCCC(OC)OC,outcome,[1],inactive
Oc1cc2ccccc2cc1O,outcome,[1],inactive
CCc1cccc(CC)c1NC(=O)C(=O)O,outcome,[1],inactive
CCCCCc1ccc(O)cc1,outcome,[1],inactive
CS(=O)(=O)c1ccc([C@@H](CC2CCCC2)C(=O)Nc2cnccn2)cc1Cl,AC50,[6],61.3 µM (active)
same,AC50,[2],12.2 µM (active)
same,AC50,[3],89.2 µM (active)
same,outcome,[4],inactive
OCCN1CN(CCO)CN(CCO)C1,outcome,[1],inactive
COC(O)c1ccccc1 (stereo not drawn),outcome,[1],inactive
Cc1[nH]nc2c1N=C(c1ccccc1Cl)c1cc([N+](=O)[O-])ccc1N2,outcome,[2],inactive
same,AC50,[3],86.8 µM (active)
same,AC50,[4],3.64 µM (active)
same,AC50,[5],61.4 µM (active)
same,outcome,[1],inactive
CN(C)c1ccc(C(=C2C=CC(=[N+](C)C)C=C2)c2ccccc2)cc1,AC50,[8],9.06 µM (active) and 39.7 µM (active)
same,AC50,[9],1.15 µM (active)
same,outcome,[9],inactive
same,AC50,[10],15.1 µM (active)
same,outcome,[10],inactive
CCCCCC(C)OC(=O)COc1ccc(Cl)c2cccnc12 (stereo not drawn),outcome,[1],inactive
same,outcome,[7],inactive
same,outcome,[8],inactive
same,outcome,[9],inactive
same,outcome,[10],inactive
CCCCCCCCCCCC(=O)NCCCN(C)C,outcome,[1],inactive
same,AC50,[7],44.2 µM (active)
same,AC50,[8],87.1 µM (active)
same,AC50,[9],47.3 µM (active)
same,AC50,[10],87.2 µM (active)
O=C(Nc1ccc(Cl)c(Cl)c1)c1cc(Cl)cc(Cl)c1O,AC50,[1],43.1 µM (active)
same,AC50,[7],0.558 µM (active)
same,AC50,[8],0.354 µM (active)
same,AC50,[9],0.989 µM (active)
same,AC50,[10],0.434 µM (active)
CC=O,outcome,[1],inactive
same,AC50,[7],46.2 µM (active)
same,AC50,[8],3.17 µM (active)
same,AC50,[9],86.1 µM (active)
same,AC50,[10],2.37 µM (active)
O=C1OC2(c3ccccc31)c1cc(I)c(O)c(I)c1Oc1c2cc(I)c(O)c1I,outcome,[1],inactive
same,outcome,[7],inactive
same,AC50,[8],78.6 µM (active)
same,outcome,[8],inactive
same,outcome,[9],inactive
same,AC50,[10],87.3 µM (active)
same,outcome,[10],inactive
CC(C)(C)C1CCCCC1O (stereo not drawn),outcome,[1],inactive
same,outcome,[7],inactive
same,outcome,[8],inactive
same,outcome,[9],inactive
NS(=O)(=O)O,outcome,[1],inactive
same,outcome,[7],inactive
same,outcome,[8],inactive
same,outcome,[9],inactive
same,outcome,[10],inactive
CCCCCCc1ccc(N)cc1,outcome,[1],inactive
same,outcome,[7],inactive
same,outcome,[8],inactive
same,outcome,[9],inactive
same,outcome,[10],inactive
OCC1CCC(CO)CC1 (stereo not drawn),outcome,[1],inactive
same,outcome,[7],inactive
same,outcome,[8],inactive
